Among the data in PMC7862700, “An all-to-all approach to the identification of sequence-specific readers for epigenetic DNA modifications on cytosine” are binding signal values, retold here.

What all share (assay): DAPPL (digital affinity profiling via proximity ligation, sequencing); 10 mM Tris-HCl pH 7.5, 50 mM NaCl, 1 mM DTT, 4% glycerol, room temperature, 30 min; GST-TFs on glutathione beads, 16-mer random dsDNA library, 0.1% formaldehyde crosslink after washing; high values mean tight binding
One assay concerns the target T1, FLI1 (Homo sapiens, UniProt Q01543 1-452).
T1 sequence: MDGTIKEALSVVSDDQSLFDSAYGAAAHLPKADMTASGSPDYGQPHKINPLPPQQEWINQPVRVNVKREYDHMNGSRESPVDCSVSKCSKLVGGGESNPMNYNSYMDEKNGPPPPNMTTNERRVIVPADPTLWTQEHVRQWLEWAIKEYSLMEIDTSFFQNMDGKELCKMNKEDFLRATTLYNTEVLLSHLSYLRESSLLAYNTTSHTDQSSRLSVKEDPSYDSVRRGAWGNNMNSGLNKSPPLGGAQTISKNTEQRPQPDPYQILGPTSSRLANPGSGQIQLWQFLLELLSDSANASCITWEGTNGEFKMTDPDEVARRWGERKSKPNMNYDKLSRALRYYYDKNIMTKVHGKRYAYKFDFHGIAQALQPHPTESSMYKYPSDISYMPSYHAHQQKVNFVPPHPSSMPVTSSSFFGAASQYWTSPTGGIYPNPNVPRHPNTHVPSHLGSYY
The note with it: protein: recombinant; tags: N-terminal GST; dsDNA, one strand shown. An outline of the steps: (§1)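 Human transcription factors were made in yeast as GST fusions, captured on glutathione beads and barcoded with DNA. With a tag-only sample included, the pool was incubated with 200 nmole of a random double-stranded 16-mer DNA library in Tris/NaCl/DTT/glycerol buffer at room temperature for 30 min, then crosslinked with 0.1% formaldehyde after washing, ligated by proximity, amplified and sequenced. For binding signal, each hexamer's read frequency for a factor is divided by its frequency for the tag-only sample.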

Another assay deals with T2, ELK1 (Homo sapiens, UniProt P19419 1-428).
T2 sequence: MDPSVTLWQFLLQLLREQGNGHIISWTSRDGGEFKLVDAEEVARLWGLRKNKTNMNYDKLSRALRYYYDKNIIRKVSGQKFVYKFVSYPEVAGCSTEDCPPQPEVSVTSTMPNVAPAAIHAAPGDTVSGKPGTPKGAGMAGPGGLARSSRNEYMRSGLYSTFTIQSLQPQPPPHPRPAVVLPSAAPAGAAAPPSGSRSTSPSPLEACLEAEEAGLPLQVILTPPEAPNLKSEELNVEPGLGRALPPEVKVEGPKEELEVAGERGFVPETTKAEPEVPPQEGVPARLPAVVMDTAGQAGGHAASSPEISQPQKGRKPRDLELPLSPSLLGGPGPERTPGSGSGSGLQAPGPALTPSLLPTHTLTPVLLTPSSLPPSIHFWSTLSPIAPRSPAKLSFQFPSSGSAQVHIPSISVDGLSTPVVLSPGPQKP
As to conditions: protein: recombinant; tags: N-terminal GST; dsDNA, one strand shown. An outline of the steps:
as §1

In a further assay the target is T3, GABPA (Homo sapiens, UniProt Q06546 1-454).
T3 sequence: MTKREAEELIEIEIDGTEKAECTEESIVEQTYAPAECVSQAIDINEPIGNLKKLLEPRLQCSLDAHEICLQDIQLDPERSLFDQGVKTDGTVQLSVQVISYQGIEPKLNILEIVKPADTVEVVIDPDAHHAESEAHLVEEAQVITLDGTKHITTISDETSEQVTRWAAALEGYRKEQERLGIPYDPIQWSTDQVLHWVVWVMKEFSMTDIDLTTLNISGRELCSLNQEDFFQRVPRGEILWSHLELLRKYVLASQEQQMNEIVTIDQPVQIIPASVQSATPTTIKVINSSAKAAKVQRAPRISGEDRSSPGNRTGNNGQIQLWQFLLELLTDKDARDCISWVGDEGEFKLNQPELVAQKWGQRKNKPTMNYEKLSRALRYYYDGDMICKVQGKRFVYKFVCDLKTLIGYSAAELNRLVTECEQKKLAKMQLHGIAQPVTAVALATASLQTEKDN
The note with it: protein: recombinant; tags: N-terminal GST; dsDNA, one strand shown. An outline of the steps:
as §1

A further assay has as its target T4, ERG (Homo sapiens, UniProt P11308 1-479).
T4 sequence: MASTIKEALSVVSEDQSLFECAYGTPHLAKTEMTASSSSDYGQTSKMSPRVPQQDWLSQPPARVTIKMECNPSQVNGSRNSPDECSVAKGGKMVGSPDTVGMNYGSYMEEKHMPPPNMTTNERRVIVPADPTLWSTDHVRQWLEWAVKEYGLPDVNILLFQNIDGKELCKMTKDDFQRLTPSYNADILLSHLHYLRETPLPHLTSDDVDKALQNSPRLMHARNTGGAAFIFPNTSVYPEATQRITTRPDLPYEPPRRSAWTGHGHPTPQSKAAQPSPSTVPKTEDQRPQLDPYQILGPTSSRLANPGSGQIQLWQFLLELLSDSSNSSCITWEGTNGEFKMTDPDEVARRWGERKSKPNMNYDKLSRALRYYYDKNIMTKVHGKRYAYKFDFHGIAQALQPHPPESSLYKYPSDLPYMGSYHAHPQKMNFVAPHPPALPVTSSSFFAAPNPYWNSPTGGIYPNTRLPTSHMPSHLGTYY
The note with it: protein: recombinant; tags: N-terminal GST; dsDNA, one strand shown. The gist of the method: as §1

For another assay, the target named is ELF1 (Homo sapiens, UniProt P32519 1-619). The note with it: protein: recombinant; tags: N-terminal GST; dsDNA, one strand shown. An outline of the steps:
as §1

A further assay addresses T5, EHF (Homo sapiens, UniProt Q9NZC4 1-300).
T5 sequence: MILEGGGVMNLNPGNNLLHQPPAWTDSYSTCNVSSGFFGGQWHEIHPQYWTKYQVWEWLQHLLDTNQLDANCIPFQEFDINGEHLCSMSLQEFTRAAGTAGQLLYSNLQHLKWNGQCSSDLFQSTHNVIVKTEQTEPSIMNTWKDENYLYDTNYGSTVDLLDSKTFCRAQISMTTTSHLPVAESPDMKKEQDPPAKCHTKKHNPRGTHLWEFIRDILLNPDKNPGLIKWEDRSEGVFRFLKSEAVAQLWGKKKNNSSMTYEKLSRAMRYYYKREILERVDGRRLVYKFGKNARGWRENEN
As to conditions: protein: recombinant; tags: N-terminal GST; dsDNA, one strand shown. The gist of the method: as §1

A further assay has as its target SPI1 (Homo sapiens, UniProt P17947 1-270). The note with it: protein: recombinant; tags: N-terminal GST; dsDNA, one strand shown. The gist of the method:
as §1

For the next assay, the target named is SPIB (Homo sapiens, UniProt Q01892 1-262). As to conditions: protein: recombinant; tags: N-terminal GST; dsDNA, one strand shown. An outline of the steps:
as §1

The target of another assay is T6, ELK3 (Homo sapiens, UniProt P41970 1-407).
T6 sequence: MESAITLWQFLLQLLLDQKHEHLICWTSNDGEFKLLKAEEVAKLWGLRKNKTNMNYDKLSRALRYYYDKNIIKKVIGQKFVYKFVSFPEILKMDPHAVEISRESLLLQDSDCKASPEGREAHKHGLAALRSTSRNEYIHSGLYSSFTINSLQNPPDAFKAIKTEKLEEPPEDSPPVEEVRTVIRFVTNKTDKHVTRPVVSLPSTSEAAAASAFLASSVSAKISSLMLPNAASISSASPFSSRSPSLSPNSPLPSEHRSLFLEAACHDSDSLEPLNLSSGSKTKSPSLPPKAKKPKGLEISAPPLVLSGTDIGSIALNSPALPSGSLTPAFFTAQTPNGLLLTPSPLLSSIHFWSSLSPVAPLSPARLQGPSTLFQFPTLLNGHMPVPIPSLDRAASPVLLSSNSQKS
The note with it: protein: recombinant; tags: N-terminal GST; dsDNA, one strand shown. The gist of the method:
as §1

In a further assay the target is T7, FEV (Homo sapiens, UniProt Q99581 1-238).
T7 sequence: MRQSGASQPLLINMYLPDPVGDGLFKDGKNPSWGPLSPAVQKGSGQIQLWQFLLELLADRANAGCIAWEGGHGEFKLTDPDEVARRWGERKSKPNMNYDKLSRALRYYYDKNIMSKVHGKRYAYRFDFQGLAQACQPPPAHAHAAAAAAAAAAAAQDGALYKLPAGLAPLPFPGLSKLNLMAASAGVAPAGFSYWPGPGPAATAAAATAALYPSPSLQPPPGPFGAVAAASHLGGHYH
As to conditions: protein: recombinant; tags: N-terminal GST; dsDNA, one strand shown. An outline of the steps:
as §1

A further assay deals with ETV5 (Homo sapiens, UniProt P41161 1-510). The note with it: protein: recombinant; tags: N-terminal GST; dsDNA, one strand shown. The gist of the method: as §1
ETV5, sequence (P41161 whole entry): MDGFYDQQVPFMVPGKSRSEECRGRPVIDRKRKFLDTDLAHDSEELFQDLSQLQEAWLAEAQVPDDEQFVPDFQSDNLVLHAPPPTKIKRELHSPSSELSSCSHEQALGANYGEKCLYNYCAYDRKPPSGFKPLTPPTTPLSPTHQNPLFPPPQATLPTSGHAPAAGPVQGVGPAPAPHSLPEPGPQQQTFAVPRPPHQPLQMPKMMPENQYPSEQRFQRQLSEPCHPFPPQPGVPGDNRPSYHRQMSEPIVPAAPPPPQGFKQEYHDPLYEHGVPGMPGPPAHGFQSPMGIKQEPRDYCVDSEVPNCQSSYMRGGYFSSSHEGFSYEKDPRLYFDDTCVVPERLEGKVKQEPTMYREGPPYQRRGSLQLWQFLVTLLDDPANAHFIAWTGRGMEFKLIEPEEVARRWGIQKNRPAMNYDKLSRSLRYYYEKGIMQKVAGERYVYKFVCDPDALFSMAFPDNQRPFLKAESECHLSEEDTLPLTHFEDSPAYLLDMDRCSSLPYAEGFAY
For another assay, the target named is HSF1 (Homo sapiens, UniProt Q00613 1-529). As to conditions: protein: recombinant; tags: N-terminal GST; chain copies: 3; dsDNA, one strand shown. An outline of the steps:
as §1

For another assay, the target named is T8, SPIC (Homo sapiens, UniProt Q8N5J4 1-248).
T8 sequence: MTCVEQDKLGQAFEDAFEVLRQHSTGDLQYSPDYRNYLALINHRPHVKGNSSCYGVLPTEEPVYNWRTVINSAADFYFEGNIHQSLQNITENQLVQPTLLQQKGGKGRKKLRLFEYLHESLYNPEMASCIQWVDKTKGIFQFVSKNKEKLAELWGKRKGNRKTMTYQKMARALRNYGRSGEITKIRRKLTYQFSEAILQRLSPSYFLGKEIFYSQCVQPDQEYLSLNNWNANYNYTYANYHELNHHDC
As to conditions: protein: recombinant; tags: N-terminal GST; dsDNA, one strand shown. An outline of the steps:
as §1

The next assay has as its target ELF4 (Homo sapiens, UniProt Q99607 1-663). As to conditions: protein: recombinant; tags: N-terminal GST; dsDNA, one strand shown. An outline of the steps:
as §1

Another assay has as its target T9, ELK4 (Homo sapiens, UniProt P28324-2 1-405).
T9 sequence: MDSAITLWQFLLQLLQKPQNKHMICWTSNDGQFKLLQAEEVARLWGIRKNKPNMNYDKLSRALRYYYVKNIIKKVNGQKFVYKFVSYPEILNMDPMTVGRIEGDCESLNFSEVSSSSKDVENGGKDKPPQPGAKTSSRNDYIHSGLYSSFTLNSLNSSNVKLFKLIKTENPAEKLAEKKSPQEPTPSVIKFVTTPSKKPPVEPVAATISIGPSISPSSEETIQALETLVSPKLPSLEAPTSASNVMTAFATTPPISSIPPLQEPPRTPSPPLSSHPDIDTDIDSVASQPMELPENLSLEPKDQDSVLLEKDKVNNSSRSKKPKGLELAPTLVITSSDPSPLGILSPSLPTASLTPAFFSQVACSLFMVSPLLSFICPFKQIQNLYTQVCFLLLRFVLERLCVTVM
The note with it: protein: recombinant; tags: N-terminal GST; dsDNA, one strand shown. The gist of the method:
as §1

The next assay has as its target T10, ETV2 (Homo sapiens, UniProt O00321 1-342).
T10 sequence: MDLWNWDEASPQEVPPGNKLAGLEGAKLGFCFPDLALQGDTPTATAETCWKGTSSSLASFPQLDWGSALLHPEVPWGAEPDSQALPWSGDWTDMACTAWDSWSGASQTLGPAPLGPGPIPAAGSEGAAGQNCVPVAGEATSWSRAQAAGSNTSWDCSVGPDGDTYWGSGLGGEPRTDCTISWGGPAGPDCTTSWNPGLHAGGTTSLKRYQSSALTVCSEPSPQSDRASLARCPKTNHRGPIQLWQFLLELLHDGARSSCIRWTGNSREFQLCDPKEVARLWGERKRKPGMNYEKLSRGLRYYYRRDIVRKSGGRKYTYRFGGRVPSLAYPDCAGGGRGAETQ
As to conditions: protein: recombinant; tags: N-terminal GST; dsDNA, one strand shown. The gist of the method: as §1

The next assay deals with T11, ELF3 (Homo sapiens, UniProt P78545 1-371).
T11 sequence: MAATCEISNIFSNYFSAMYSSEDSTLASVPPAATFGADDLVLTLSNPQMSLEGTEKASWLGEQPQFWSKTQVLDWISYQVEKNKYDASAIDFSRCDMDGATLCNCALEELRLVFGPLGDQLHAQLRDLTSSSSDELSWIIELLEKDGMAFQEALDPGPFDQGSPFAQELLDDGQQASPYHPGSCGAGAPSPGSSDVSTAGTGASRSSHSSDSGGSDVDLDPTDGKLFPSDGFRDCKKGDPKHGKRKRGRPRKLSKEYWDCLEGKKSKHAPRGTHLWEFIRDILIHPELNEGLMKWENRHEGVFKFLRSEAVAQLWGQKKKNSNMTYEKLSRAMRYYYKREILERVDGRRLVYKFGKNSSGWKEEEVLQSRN
As to conditions: protein: recombinant; tags: N-terminal GST; dsDNA, one strand shown. An outline of the steps: as §1

For another assay, the target named is CRX (Homo sapiens, UniProt O43186 1-299). As to conditions: protein: recombinant; tags: N-terminal GST; dsDNA, one strand shown. An outline of the steps: as §1
CRX, sequence (O43186 whole entry): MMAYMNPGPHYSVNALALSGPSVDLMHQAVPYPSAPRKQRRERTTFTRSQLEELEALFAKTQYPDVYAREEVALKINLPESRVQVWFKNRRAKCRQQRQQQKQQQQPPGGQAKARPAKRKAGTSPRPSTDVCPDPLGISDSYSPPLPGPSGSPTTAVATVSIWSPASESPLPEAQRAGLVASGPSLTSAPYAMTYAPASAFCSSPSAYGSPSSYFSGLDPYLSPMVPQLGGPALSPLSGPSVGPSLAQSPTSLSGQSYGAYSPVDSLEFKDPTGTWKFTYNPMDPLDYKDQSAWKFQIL
The target in a further assay is ETV1 (Homo sapiens, UniProt P50549 1-477). The note with it: protein: recombinant; tags: N-terminal GST; dsDNA, one strand shown. The gist of the method:
as §1

SPIB, sequence (Q01892 whole entry): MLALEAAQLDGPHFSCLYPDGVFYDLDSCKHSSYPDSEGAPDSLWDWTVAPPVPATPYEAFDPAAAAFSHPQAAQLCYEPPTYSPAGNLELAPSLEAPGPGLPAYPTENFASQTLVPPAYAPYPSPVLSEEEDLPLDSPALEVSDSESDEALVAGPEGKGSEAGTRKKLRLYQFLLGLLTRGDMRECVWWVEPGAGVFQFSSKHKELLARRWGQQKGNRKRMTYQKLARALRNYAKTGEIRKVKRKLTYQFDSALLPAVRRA
HSF1, sequence (Q00613 whole entry): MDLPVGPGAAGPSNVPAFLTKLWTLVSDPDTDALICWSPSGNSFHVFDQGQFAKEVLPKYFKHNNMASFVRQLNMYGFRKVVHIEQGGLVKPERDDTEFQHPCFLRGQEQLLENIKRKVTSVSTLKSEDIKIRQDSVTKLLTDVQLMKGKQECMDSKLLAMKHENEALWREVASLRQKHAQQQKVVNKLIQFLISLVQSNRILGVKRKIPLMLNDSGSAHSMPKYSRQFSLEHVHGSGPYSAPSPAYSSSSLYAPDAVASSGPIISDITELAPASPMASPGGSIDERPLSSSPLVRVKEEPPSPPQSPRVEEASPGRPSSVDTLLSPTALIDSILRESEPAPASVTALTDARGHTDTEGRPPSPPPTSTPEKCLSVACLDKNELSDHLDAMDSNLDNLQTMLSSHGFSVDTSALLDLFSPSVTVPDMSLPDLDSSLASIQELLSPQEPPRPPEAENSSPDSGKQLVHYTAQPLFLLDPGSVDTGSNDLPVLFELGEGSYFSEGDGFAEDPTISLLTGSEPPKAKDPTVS
ETV1, sequence (P50549 whole entry): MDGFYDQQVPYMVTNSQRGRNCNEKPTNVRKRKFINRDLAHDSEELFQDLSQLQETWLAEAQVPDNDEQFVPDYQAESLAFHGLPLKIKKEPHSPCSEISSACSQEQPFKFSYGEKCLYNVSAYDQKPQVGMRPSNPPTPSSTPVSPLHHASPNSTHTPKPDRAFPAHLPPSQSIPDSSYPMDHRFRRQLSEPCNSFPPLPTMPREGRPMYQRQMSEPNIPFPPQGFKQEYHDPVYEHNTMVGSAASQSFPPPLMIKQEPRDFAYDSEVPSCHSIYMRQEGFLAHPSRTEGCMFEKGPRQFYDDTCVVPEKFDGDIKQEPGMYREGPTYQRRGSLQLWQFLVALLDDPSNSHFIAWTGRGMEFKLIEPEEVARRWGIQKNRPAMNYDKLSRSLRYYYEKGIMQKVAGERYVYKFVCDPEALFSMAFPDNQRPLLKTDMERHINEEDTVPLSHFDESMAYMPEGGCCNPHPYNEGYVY
ELF1, sequence (P32519 whole entry): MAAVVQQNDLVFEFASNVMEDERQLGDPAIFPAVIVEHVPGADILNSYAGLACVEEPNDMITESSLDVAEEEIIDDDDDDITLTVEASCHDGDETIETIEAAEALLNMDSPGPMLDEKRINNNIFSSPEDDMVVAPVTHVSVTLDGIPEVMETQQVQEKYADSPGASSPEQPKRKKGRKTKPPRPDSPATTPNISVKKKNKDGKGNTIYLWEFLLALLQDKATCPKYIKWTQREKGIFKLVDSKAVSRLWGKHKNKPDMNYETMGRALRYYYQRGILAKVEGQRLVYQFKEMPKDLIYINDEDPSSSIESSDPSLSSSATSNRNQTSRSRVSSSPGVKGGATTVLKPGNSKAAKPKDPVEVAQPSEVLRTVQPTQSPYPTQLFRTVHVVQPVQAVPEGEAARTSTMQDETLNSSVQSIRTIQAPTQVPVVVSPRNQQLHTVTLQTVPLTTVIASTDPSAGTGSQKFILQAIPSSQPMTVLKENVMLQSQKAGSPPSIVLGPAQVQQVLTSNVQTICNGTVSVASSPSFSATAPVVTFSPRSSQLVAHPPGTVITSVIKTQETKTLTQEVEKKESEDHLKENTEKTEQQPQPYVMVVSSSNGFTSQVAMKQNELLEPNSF
ELF4, sequence (Q99607 whole entry): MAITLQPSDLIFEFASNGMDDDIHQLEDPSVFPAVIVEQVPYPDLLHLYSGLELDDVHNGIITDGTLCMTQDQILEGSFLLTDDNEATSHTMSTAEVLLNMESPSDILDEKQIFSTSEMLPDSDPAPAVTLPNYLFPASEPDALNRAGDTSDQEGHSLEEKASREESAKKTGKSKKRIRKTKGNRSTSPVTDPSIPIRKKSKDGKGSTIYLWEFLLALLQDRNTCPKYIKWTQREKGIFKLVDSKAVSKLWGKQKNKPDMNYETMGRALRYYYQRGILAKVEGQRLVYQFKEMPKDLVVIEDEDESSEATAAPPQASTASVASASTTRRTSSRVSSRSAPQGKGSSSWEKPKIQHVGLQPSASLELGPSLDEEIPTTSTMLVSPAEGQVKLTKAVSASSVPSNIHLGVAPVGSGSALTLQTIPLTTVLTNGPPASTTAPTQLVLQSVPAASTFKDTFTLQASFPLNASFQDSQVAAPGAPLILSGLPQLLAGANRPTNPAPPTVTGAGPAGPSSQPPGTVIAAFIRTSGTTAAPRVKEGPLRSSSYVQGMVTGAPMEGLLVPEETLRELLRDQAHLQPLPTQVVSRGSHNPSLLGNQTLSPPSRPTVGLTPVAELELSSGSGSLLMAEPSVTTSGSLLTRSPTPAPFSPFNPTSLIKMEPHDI

In the case of TTGCTG, the binding signal was 1.25 fold enrichment (6-mer frequency, TF over GST control) with FLI1; 1.13 fold enrichment (6-mer frequency, TF over GST control) with ELK1; 1.21 fold enrichment (6-mer frequency, TF over GST control) with GABPA; 1.13 fold enrichment (6-mer frequency, TF over GST control) in the assay with ERG; 1.29 fold enrichment (6-mer frequency, TF over GST control) with ELF1; 1.25 fold enrichment (6-mer frequency, TF over GST control) with EHF. Also, the binding signal in the assay with SPI1 is 1.18 fold enrichment (6-mer frequency, TF over GST control); with SPIB it was 1.28 fold enrichment (6-mer frequency, TF over GST control); with ELK3, 1.33 fold enrichment (6-mer frequency, TF over GST control); with FEV, 1.13 fold enrichment (6-mer frequency, TF over GST control); with ETV5, 1.09 fold enrichment (6-mer frequency, TF over GST control); with HSF1, 1.23 fold enrichment (6-mer frequency, TF over GST control). Further, the binding signal with SPIC was 1.02 fold enrichment (6-mer frequency, TF over GST control); with ELF4, 1.35 fold enrichment (6-mer frequency, TF over GST control); in the assay with ELK4, 1.34 fold enrichment (6-mer frequency, TF over GST control); in the assay with ETV2, 1.42 fold enrichment (6-mer frequency, TF over GST control); in the assay with ELF3, 1.33 fold enrichment (6-mer frequency, TF over GST control); with CRX it was 1.26 fold enrichment (6-mer frequency, TF over GST control). For the same sequence, the binding signal with ETV1 was 1.39 fold enrichment (6-mer frequency, TF over GST control).
